Assay results as given in PubChem BioAssay.
Active and inactive are the calls of the source.

Columns and labels:
[1] = system: Plasmodium falciparum Sir2 (PF13_0152, Sir2A); assay: pfSir2 binders on small-molecule microarrays, primary screen, biochemical, small-molecule microarray, 635 nm fluorescence (AID 1098); conditions: small-molecule microarray binding, fluorescence 635 nm; higher = more signal;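 also: score merges spot fluorescence intensity with its signal-to-noise ratio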
[2] = small-molecule microarray binders of probe aDKK1, primary screen, biochemical, biotinylated probe, 635/667 nm fluorescence (AID 1099); conditions: higher = more signal;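 also: score merges 667nm spot fluorescence with signal to noise across triplicate slides; reference of the scale not given here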
[3] = small-molecule microarray binders of probe aCHRDL2, primary screen, biochemical, biotinylated probe, 635/667 nm fluorescence (AID 1100); conditions: higher = more signal
[4] = splicing luciferase reporter signal modulators, primary screen, spliceosome inhibition project, cell-based, HEK293, splice +/- reporter (AID 1101); conditions: luminescence, 24 h, higher = more signal, called active from +8 up or from −8 down;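 also: HEK293 cells carrying a splicing-competent luciferase reporter gene; test concentration not given here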
[5] = molecular target: Fibroblast growth factor 10 (Homo sapiens) (UniProt O15520); assay: FGF10 binders on small-molecule microarrays, primary screen, biochemical, small-molecule microarray, 635 nm fluorescence (AID 1102); conditions: FGF10 binding, fluorescence 635 nm, higher = more signal
Fibroblast growth factor 10 (Homo sapiens), sequence (O15520 whole entry, looked up): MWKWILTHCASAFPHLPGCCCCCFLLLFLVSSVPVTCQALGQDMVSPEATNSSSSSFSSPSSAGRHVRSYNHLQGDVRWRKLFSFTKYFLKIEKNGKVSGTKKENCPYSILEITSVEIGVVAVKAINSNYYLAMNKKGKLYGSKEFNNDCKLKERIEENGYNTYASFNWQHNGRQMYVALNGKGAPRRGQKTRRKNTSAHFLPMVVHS

[6] = system: glycogen synthase kinase-3 (GSK3A per assay name; protocol says GSK3B); assay: GSK3 binders on small-molecule microarrays, primary screen, biochemical, small-molecule microarray, 635 nm fluorescence, GSK3A (AID 1103); conditions: small-molecule microarray binding, fluorescence 635 nm; higher = more signal; also: the record names both GSK3A and GSK3B
[7] = molecular target: Epidermal growth factor receptor (Homo sapiens) (UniProt P00533); assay: EGFR binders on small-molecule microarrays, primary screen, biochemical, small-molecule microarray, 635 nm fluorescence (AID 1104); conditions: EGFR binding, higher = more signal;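 also: score merges 667 nm emission intensity with spot signal to noise over triplicate slides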
Epidermal growth factor receptor (Homo sapiens), sequence (P00533 whole entry, looked up): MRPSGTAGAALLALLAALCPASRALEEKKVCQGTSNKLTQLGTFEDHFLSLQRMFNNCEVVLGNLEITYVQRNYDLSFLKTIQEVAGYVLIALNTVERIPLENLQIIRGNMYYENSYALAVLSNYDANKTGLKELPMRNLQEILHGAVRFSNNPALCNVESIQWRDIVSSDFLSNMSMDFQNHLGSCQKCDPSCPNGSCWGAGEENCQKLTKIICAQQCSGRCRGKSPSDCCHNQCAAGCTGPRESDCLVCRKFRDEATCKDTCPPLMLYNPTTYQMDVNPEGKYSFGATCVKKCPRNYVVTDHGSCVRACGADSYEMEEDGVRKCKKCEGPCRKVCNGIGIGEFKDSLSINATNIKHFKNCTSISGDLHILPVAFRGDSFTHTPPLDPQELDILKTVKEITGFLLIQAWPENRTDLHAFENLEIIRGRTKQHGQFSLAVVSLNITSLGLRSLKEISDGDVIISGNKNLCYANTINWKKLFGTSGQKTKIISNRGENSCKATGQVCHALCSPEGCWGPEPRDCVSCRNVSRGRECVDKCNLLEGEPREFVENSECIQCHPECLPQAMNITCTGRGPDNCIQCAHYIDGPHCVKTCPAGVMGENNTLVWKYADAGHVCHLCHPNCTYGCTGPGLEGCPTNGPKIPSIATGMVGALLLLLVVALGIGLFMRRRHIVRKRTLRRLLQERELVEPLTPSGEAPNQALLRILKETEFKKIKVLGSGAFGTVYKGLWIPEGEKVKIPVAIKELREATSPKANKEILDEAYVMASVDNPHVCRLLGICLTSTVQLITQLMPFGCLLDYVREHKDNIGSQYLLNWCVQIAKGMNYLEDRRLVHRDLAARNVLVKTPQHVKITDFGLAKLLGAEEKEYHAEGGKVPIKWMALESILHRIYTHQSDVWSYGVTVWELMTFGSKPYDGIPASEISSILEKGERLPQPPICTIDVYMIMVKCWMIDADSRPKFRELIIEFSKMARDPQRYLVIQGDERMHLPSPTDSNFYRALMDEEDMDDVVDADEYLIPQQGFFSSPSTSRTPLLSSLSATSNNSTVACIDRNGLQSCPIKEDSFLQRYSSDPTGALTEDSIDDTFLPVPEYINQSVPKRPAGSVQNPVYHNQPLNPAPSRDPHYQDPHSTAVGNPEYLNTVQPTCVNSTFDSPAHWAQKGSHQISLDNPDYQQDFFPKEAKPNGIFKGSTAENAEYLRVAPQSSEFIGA

[8] = molecular target: Follistatin-related protein 3 (Homo sapiens) (UniProt O95633); assay: FSTL3 binders on small-molecule microarrays, primary screen, biochemical, small-molecule microarray, 635 nm fluorescence (AID 1105); conditions: FSTL3 binding, higher = more signal;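 also: score merges emission near 667 nm and signal to noise per printed spot across three slides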
Follistatin-related protein 3 (Homo sapiens), sequence (O95633 whole entry, looked up): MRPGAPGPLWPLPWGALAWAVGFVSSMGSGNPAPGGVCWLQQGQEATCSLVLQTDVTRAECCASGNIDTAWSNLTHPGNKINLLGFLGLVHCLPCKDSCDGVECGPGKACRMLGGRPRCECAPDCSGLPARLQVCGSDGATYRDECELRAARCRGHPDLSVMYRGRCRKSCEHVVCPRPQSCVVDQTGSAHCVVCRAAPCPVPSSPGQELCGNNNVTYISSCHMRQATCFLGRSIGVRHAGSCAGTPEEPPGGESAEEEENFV

[9] = molecular target: Dickkopf-related protein 1 (Homo sapiens) (UniProt O94907); assay: DKK1 binders on small-molecule microarrays, primary screen, biochemical, small-molecule microarray, 635 nm fluorescence scan (AID 1106); conditions: DKK1 binding, higher = more signal;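 also: score merges emission near 667 nm with signal to noise over three replicate slides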
Dickkopf-related protein 1 (Homo sapiens), sequence (O94907 whole entry, looked up): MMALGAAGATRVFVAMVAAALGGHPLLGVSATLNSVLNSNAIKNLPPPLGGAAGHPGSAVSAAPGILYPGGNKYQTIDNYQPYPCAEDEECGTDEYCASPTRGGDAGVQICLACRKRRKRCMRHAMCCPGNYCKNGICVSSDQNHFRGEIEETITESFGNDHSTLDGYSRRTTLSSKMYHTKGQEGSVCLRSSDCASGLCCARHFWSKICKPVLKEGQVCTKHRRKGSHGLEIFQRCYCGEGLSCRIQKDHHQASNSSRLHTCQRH

[10] = system: Inhibin beta A chain (activin A); assay: INHBA (activin A) binders on microarrays, primary screen, biochemical, small-molecule microarray, 635 nm fluorescence scan (AID 1107); conditions: small-molecule microarray binding, higher = more signal;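 also: mouse activin A protein probed at 4.33 µg/mL on printed slides; score merges bound-protein fluorescence near 667 nm with spot signal-to-noise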

Row | Structure (SMILES) | composite z-score [1] | composite z-score [2] | composite z-score [3] | z-score [4] | composite z-score [5] | composite z-score [6] | composite z-score [7] | composite z-score [8] | composite z-score [9] | composite z-score [10]
1 | Cc1ccc(S[C@]2(C(=O)O)CC(=O)N(Cc3ccccc3)[C@@H]2c2ccc(CO)cc2)cc1 | -0.844 | 0.638 | 0.899 | -0.718 (inactive) | -0.0355 | 0.132 | -0.289 | -0.0951 | -0.304 | 1.04
2 | CCCN1C(=O)[C@@]2(CCS(=O)(=O)c3ccccc3)N=C(c3ccc(OCCCO)cc3)O[C@H]2c2ccccc21 | 0.915 | 0.164 | 0.827 | 0.597 (inactive) | 0.736 | 1.31 | 0.279 | 0.998 | 0.503 | 0.96
3 | O=C(NCC(F)(F)F)[C@@H]1c2ccccc2C(=O)N(Cc2ccccc2Cl)[C@H]1c1ccc(CO)cc1 | 1.68 | 0.624 | -0.363 | 0.632 (inactive) | -0.85 | -1.1 | -0.728 | -0.643 | -0.941 | -0.0121
4 | Cc1ccc(N2C(=O)c3ccccc3[C@@H](C(=O)NCc3ccccc3)[C@@H]2c2ccc(CO)cc2)nc1 | -0.566 | 0.601 | 1.01 | -1.47 (inactive) | 0.329 | -1.13 | -0.446 | -0.526 | 0.251 | 1.71
5 | CC(=O)NCCCC[C@@H]1NC(=O)[C@H]2C[C@@H](C(=O)NCCCCCCN(C)C)[C@@H](c3cccc(OCCO)c3)N2C1=O | 1.5 | 0.822 | 0.649 | 0.567 (inactive) | 1.39 | 1.36 | 1.64 | 1.1 | 1.77 | 0.298
6 | COCC(=C=CC[C@H](O)c1ccc(OCCO)cc1)C[C@H](O)c1ccccn1 | 0.338 | -0.169 | -0.201 | 0.0572 (inactive) | -0.198 | 0.208 | -0.829 | -0.293 | -0.326 | 0.403
7 | CO[C@H]1COC(=O)[C@H](CCSC)NC(=O)CC=C[C@@H](C)COC(=O)[C@@H](OCc2ccccc2)C=C[C@@H]1C | 0.979 | 0.981 | -1.41 | -0.342 (inactive) | 0.485 | 0.743 | 0.574 | 1.15 | 2 | 0.397
8 | CC1CC/C=C\[C@H]2OC34C=CCN(Cn5nnc6ccccc65)C(=O)[C@H]3N(C(C)CO)C(=O)[C@@H]4C2C(=O)O1 (stereo not given in full) | 1.26 | -0.0466 | 0.201 | 0.825 (inactive) | 0.0056 | -0.837 | -0.848 | -0.814 | -0.936 | 0.494
9 | C[N+](C)(C)CCCC[C@@H]1NC(=O)[C@H]2C[C@@H](C(=O)NCc3ccc(F)cc3)[C@@H](c3cccc(OCCO)c3)N2C1=O | 0.459 | 0.0243 | 0.479 | -0.178 (inactive) | 0.988 | 0.519 | 0.139 | 0.954 | 0.885 | -0.7
10 | COc1cc(CO)cc(I)c1O[C@H]1C=C(C(=O)NCCO)C[C@@H](N(CC2CCCCC2)C(=O)c2cc3ccccc3oc2=O)[C@@H]1O | -0.375 | -0.34 | -0.293 | -0.00607 (inactive) | 0.975 | 0.0996 | 0.6 | 0.797 | 0.174 | 0.14
11 | C=CCOC(=O)[C@@H]1[C@H]2C(=O)O[C@H](c3ccccc3)[C@H](c3ccccc3)N2[C@H](c2ccc(OCCOC(=O)[C@H]3C[C@H]4C(=O)N[C@@H](CCCCNC(C)=O)C(=O)N4[C@H]3c3ccc(O)cc3)cc2)[C@@]12C(=O)Nc1ccc(I)cc12 | 1.3 | -0.173 | -0.119 | 0.711 (inactive) | 1.03 | 1.28 | 0.603 | 1.19 | 0.394 | 0.565
12 | CO[C@H]1O[C@H](CO)[C@@H](OC(=O)Nc2ccc(Oc3ccccc3)cc2)[C@H](OC(=O)Nc2ccccc2-c2ccccc2)[C@H]1OC(=O)Nc1ccccc1-c1ccccc1 | 1.35 | 0.542 | 0.748 | 2.76 (inactive) | 1.14 | 1.34 | 0.528 | 1.36 | 0.538 | 0.187
